Source: PubChem
Shiga toxin inh – inhibitors of Shiga toxin in Vero cells | Vero cells, Shiga toxin protein synthesis inhibition reporter | inhibition, % at 38.7 µM | actives 9.2% (n = 290,000); in the data active means inhibition mostly above about 28%, no sharp cut-off; inactive means mostly below about 43%
Pf growth 48h – P. falciparum growth inhibition at 48 hours (one generation). actives 5.9% (n = 310,000). P. falciparum luciferase growth in erythrocytes, 48 h. Potency, µM (series often up to 28.7 µM), actives largely listed as inhibitors
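Firefly luciferase activity from engineered P. falciparum reports growth; inhibitors lower the luminescent signal. Cultures contained 2% hematocrit erythrocytes at 0.1% final parasitemia.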
HCMV inh – blocks human cytomegalovirus replication. HFF cells, HCMV-luciferase reporter, 72 h; stronger effect = lower value. activity change, negative = inhibition, % at 57.5 µM. actives 4.5% (n = 410,000). AID 1259415; in the data active means activity change below about -60%; inconclusive means no clear call, values can overlap the other calls; inactive means above about -39%
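Two compound doses tested in HFFs infected with HCMV-luciferase, MOI 1 PFU/cell, 72 h at 37C. Lysate luminescence read with OneGlo; data normalized against buffer-only and 10uM Salinomycin inhibitor controls.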
Pf growth 96h – P. falciparum growth inhibition at 96 hours; P. falciparum luciferase reporter growth, 96 h; Potency, µM (doses to about 28.7 µM), hits mostly inhibitors; actives 6.9% (n = 320,000)
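Luminescence readout: decreased luciferase signal marks inhibited growth of reporter-expressing P. falciparum in infected red cells (2% hematocrit, 0.05% parasitemia final), exposed to compound two generations (96 h, 37 C, 5% CO2).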
Cycloheximide cs – affects cycloheximide protein synthesis inhibition readout, counter-screen; cell reporter, cycloheximide protein synthesis inhibition counterscreen; max response, %; actives 12% (n = 300,000); in the data active means max response mostly above about 13%, no sharp cut-off; inactive means mostly below about 14%; further: read at 38.3 µM for the half of the compounds with a filed dose
Each line names hits and unclear results; the compound was inactive in the other large screens. Only some compounds are listed: those with a hit (about 20% of all), similar ones and a draw of the others. Unless noted, the call rests on the fitted dose curve; in most records, active means well fitted inhibition curve with a large enough effect; inconclusive means small, poorly fitted or top-dose-only effect, or another doubt; inactive means no such curve, though single readings can be large or run the other way.

COc1ccccc1C(=O)NNC(=O)c1ccc2ccccc2c1O	none (no result: Shiga toxin inh, Pf growth 48h, Pf growth 96h, Cycloheximide cs)
COc1ccc(NC(=O)COCc2cc(-c3cccs3)on2)cc1	none (no result: Shiga toxin inh, Pf growth 48h, Pf growth 96h, Cycloheximide cs)
O=C(NC1CCCCC1)C(c1ccc(F)cc1)N(Cc1ccc2c(c1)OCO2)C(=O)c1cnsn1 (stereo unspecified)	Pf growth 48h inconclusive
C/C(=N\Nc1ncc(Br)cn1)c1cccc([N+](=O)[O-])c1	Cycloheximide cs 26
Cc1nn(-c2ccccc2)c(N)c1N=Nc1ccc2ccccc2c1	Shiga toxin inh 56, Cycloheximide cs 39
CN(C)CCCNC(=S)N(Cc1cccs1)Cc1cc2cc3c(cc2[nH]c1=O)OCCO3	Pf growth 48h inconclusive
O=C(Nc1cnn(Cc2ccc(Cl)cc2Cl)c1)c1noc2c1CCc1ccccc1-2	none (no result: Shiga toxin inh, Pf growth 48h, Pf growth 96h, Cycloheximide cs)
O=C(Nc1cccc([N+](=O)[O-])c1)Nc1ccc2c(c1)CCC2	HCMV inh -103.4, Cycloheximide cs 12.2
Cc1ccn2c(c1)nc(=O)c1cc(S(=O)(=O)N3CCOCC3)ccc12	Pf growth 48h inconclusive, Pf growth 96h inconclusive
O=C(COc1ccc(S(=O)(=O)N2CCCC2)cc1)N1CCCCC1	none
CC(C)(C)C(=O)Nc1ccc(-c2nc3ccccc3s2)cc1	HCMV inh -103 (no result: Shiga toxin inh, Pf growth 48h, Pf growth 96h, Cycloheximide cs)
CCCCc1noc2c1/C(=N\O)CC(c1ccccc1)C2 (stereo unspecified)	Pf growth 48h inconclusive, Pf growth 96h inconclusive, Cycloheximide cs 22
Cc1nn(C)c(C)c1NC(=O)COc1ccc(Cl)cc1Br	HCMV inh -93.1, Pf growth 96h inconclusive (no result: Shiga toxin inh, Cycloheximide cs)
Cc1nn(C(C)C(=O)NCCc2cccs2)c(=O)c2nn(-c3ccccc3)c(C)c12 (stereo unspecified)	HCMV inh inconclusive, Pf growth 96h 13µM
CC(=O)c1cccc(NC(=O)C2C3C=CC(C3=C(c3ccccc3)c3ccccc3)C2C(=O)O)c1 (stereo unspecified)	Pf growth 96h inconclusive, Cycloheximide cs 11
CN(Cc1nc(-c2cccs2)no1)CC1COCCO1 (stereo unspecified)	Shiga toxin inh 61.4, Pf growth 96h inconclusive, Cycloheximide cs 33.2
Cc1cc(C)nc(NC(=S)NC(=O)c2ccccc2)n1	Pf growth 96h 0.93µM
COc1c2ccoc2cc2oc(=O)ccc12	none (no result: Shiga toxin inh, Pf growth 48h, Pf growth 96h, Cycloheximide cs)
O=C(CCNS(=O)(=O)c1cccs1)N1CCCCCC1	Shiga toxin inh 102, Pf growth 96h inconclusive, Cycloheximide cs 33
O=C(C1CC(=O)N(C2CCCC2)C1)N1CCC(Cc2ccccc2)CC1 (stereo unspecified)	HCMV inh -65
O=C(Nc1ccccc1C(=O)NC(Cc1ccccc1)C(=O)NC1CCCCCC1)c1ccccc1 (stereo unspecified)	Pf growth 48h inconclusive, Pf growth 96h inconclusive
CC(C)(C)Nc1nc(OCC#N)nc(N2CCCCC2)n1	Pf growth 48h inconclusive, HCMV inh inconclusive
C[C@H](CO)N1C[C@H](C)[C@@H](CN(C)C(=O)Nc2ccc(F)cc2)Oc2ccc(NS(C)(=O)=O)cc2C1=O	none (no result: Shiga toxin inh, Pf growth 48h, Pf growth 96h, Cycloheximide cs)
COc1cc(C2CC(=O)Oc3c(C(CCN4CCOCC4)c4ccc(N(C)C)cc4)c(OC)cc(OC)c32)cc(OC)c1OC (stereo unspecified)	Pf growth 48h 12µM, Pf growth 96h inconclusive
CSc1ccccc1OCc1cc(C(=O)NCCn2nc(C)cc2C)no1	Pf growth 48h inconclusive, Cycloheximide cs 10.7
O=C(NCCCc1ccc(F)cc1)C1CCC(=O)N(CC2CCCCC2)C1 (stereo unspecified)	none
O=C(COC(=O)c1ccc(O)cc1)NCCC1=CCCCC1	none
Cc1cccc(CN2CCN(Cc3ccc(-n4cccn4)cc3)CC2CCO)n1 (stereo unspecified)	HCMV inh inconclusive
O=C(Nc1ccc2c(c1)CCC2)c1cc(S(=O)(=O)Nc2ccc(F)cc2)c(Cl)cc1Cl	Pf growth 96h inconclusive, Cycloheximide cs 19.1
Cc1ccc(C)c(N2CCN(S(=O)(=O)c3cc(C(=O)Nc4ccccc4C(F)(F)F)ccc3F)CC2)c1	none (no result: Shiga toxin inh, Pf growth 48h, Pf growth 96h, Cycloheximide cs)
COc1ccc(/C=C2\SC(=Nc3ccccc3)NC2=O)cc1	Pf growth 48h inconclusive, Pf growth 96h inconclusive (no result: HCMV inh)
CCOc1ccc(N=NC2C(=O)N(C(N)=S)N=C2C)cc1 (stereo unspecified)	Pf growth 48h inconclusive, Cycloheximide cs 28.0 (no result: Shiga toxin inh)
COc1ccc(CCNC(=O)COC(=O)C2=NNC(=O)CC2)cc1	none (no result: Shiga toxin inh, Pf growth 48h, Pf growth 96h, Cycloheximide cs)
Cc1nn(C)cc1NC(=O)c1nn(C)cc1[N+](=O)[O-]	none
CN1C(=O)SC(Nc2ccccc2C(=O)O)C1=O (stereo unspecified)	Pf growth 96h 1.31µM
CCC1CCCCN1CCCNC(=O)c1ccc2c(c1)N(Cc1ccc(Cl)cc1)C(=O)c1ccccc1S2(=O)=O (stereo unspecified)	HCMV inh -106 (no result: Shiga toxin inh, Pf growth 48h, Pf growth 96h, Cycloheximide cs)
O=C(Oc1ccc2ccc(=O)oc2c1)c1ccco1	none
CCOC(=O)c1cnc2ccc(OCC)cc2c1NCCCN1CCOCC1	Pf growth 48h inconclusive, Cycloheximide cs 17.6
COc1ccccc1N1CCN(C(=O)c2cc3c(s2)-c2ccccc2OC3)CC1	none
Cc1cnc(C(=O)OCC(=O)c2c[nH]c3ccccc23)cn1	Pf growth 48h 13µM, Pf growth 96h inconclusive (no result: Shiga toxin inh, Cycloheximide cs)
O=C(O)CCN1C(=O)S/C(=C\c2cccnc2)C1=O	Pf growth 48h inconclusive, Pf growth 96h inconclusive
CCOc1ccccc1CNC(=O)c1nc(-c2ccc(Cl)cc2)n2c1CCCCC2	none (no result: Shiga toxin inh, Pf growth 48h, Pf growth 96h, Cycloheximide cs)
O=C(Nc1ccccc1)c1ccc[n+](Cc2ccc([N+](=O)[O-])cc2)c1	none
CCC(=O)Nc1ccccc1C(=O)NC1CCCCC1	HCMV inh -110 (no result: Pf growth 48h)
Cc1ccc(S(=O)(=O)Nc2ccc(-c3nnc(SCc4ccccc4Cl)o3)cc2)cc1	Pf growth 48h inconclusive, HCMV inh -83, Pf growth 96h inconclusive
CN1CCc2cc(Cl)c(O)cc2[C@@H](c2ccccc2)C1	HCMV inh -65 (no result: Pf growth 48h, Pf growth 96h)
CCS(=O)(=O)c1nc(S(=O)(=O)c2ccc(C)cc2)c(N2CCC(O)CC2)s1	Pf growth 96h inconclusive
CCOC(=O)Cc1ccc(NC(=O)c2cccc([N+](=O)[O-])c2)cc1	Shiga toxin inh 62, HCMV inh -60, Cycloheximide cs 21
COc1cccc(-c2cc(C(=O)NCc3cccs3)no2)c1	Shiga toxin inh 104, Pf growth 96h inconclusive, Cycloheximide cs 61
CC1(C(=O)NCc2ccc(Cl)cc2)CCN1C(=O)c1cccc(F)c1 (stereo unspecified)	none (no result: Shiga toxin inh, Pf growth 48h, Pf growth 96h, Cycloheximide cs)
Cc1cccc(S(=O)(=O)NC(=O)C2(C)CCN2C(=O)C/C=C/c2ccccc2)c1 (stereo unspecified)	none (no result: Shiga toxin inh, Pf growth 48h, Pf growth 96h, Cycloheximide cs)
O=c1[nH]c(Nc2ccc3c(c2)OCCO3)nnc1Cc1ccccc1	Pf growth 48h inconclusive, HCMV inh -73
COc1ccc(C(=O)Nc2cccc(OC)c2)cc1	Shiga toxin inh 91, Cycloheximide cs 58 (no result: Pf growth 48h)
COc1ccc(-c2ncnc(C(F)(F)F)c2-c2csc(C)n2)c(O)c1	Pf growth 48h inconclusive, HCMV inh inconclusive, Pf growth 96h inconclusive
O=C(O)[C@H](Cc1ccccc1)N1Cc2ccccc2C1=O	none (no result: Pf growth 48h)
